Inconclusive results are not listed. Active and inactive are the calls of the source. Unless noted, calls follow the shape of the dose curve; as a rule, active = well fitted inhibition curve with a large enough effect; inconclusive = small, poorly fitted or top-dose-only effect; inactive = flat fitted curve, though single readings scatter.
Legend:
[1] = qHTS drug screen for cell cycle checkpoint inhibitors in PARPi-resistant BRCA-mutant ovarian cancer cell lines. (AID 1963452; calls by dose curve; also: potency is read from the fitted curve at half-maximal effect); conditions: PEO1/OlaR viability, CellTiter-Glo luminescence, 96 h; for Z-AUC: stronger effect = lower value
Outline: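 PEO1, PEO4 and PEO1/OlaR ovarian cancer cells, 600 per well, exposed 96 h at 37C to a dilution series. Viability read by CellTiter-Glo luminescence, normalized to DMSO and empty wells; activity summarized as Z-AUC.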

[2] = qHTS profiling for inhibitors of Plasmodium falciparum proliferation (AID 504749); also: nearly all actives have a fitted effect of over 60% in size; also: potency is read from the fitted curve at half-maximal effect;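 as to activity, negative = inhibition: 0% = DMSO vehicle and full inhibition = artemisinin control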; conditions: P. falciparum in erythrocytes, SYBR Green DNA, 72 h
Outline: (§1)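 Readout was DNA-dye fluorescence from lysed cultures, ex 485/em 535 nm. Parasitized red cells had grown 72 h with compound; data scaled between 0.29 uM artemisinin and DMSO wells and corrected using vehicle-only plates.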

3D7 = assay: as above; conditions: P. falciparum in erythrocytes, SYBR Green DNA, 72 h; series mostly up to 28.7 µM
Outline: as §1

7G8 = assay: as above; conditions: P. falciparum in erythrocytes, SYBR Green DNA, 72 h; series mostly up to 28.7 µM
Outline: as §1

AA1029 = assay: as above; conditions: P. falciparum in erythrocytes, SYBR Green DNA, 72 h; series mostly up to 28.7 µM
Outline: as §1

AS120 = assay: as above; conditions: P. falciparum in erythrocytes, SYBR Green DNA, 72 h; series mostly up to 28.7 µM
Outline: as §1

ATS189 = assay: as above; conditions: P. falciparum in erythrocytes, SYBR Green DNA, 72 h; series mostly up to 28.7 µM
Outline: as §1

ATS95 = assay: as above; conditions: P. falciparum in erythrocytes, SYBR Green DNA, 72 h; series mostly up to 28.7 µM
Outline: as §1

C2A = assay: as above; conditions: P. falciparum in erythrocytes, SYBR Green DNA, 72 h; series mostly up to 28.7 µM
Outline: as §1

CP185 = assay: as above; conditions: P. falciparum in erythrocytes, SYBR Green DNA, 72 h; series mostly up to 28.7 µM
Outline: as §1

CP191 = assay: as above; conditions: P. falciparum in erythrocytes, SYBR Green DNA, 72 h; series mostly up to 28.7 µM
Outline: as §1

CP194 = assay: as above; conditions: P. falciparum in erythrocytes, SYBR Green DNA, 72 h; series mostly up to 28.7 µM
Outline: as §1

CP201 = assay: as above; conditions: P. falciparum in erythrocytes, SYBR Green DNA, 72 h; series mostly up to 28.7 µM
Outline: as §1

CP203 = assay: as above; conditions: P. falciparum in erythrocytes, SYBR Green DNA, 72 h; series mostly up to 28.7 µM
Outline: as §1

CP211 = assay: as above; conditions: P. falciparum in erythrocytes, SYBR Green DNA, 72 h; series mostly up to 28.7 µM
Outline: as §1

CP215 = assay: as above; conditions: P. falciparum in erythrocytes, SYBR Green DNA, 72 h; series mostly up to 28.7 µM
Outline: as §1

CP217 = assay: as above; conditions: P. falciparum in erythrocytes, SYBR Green DNA, 72 h; series mostly up to 28.7 µM
Outline: as §1

CP237 = assay: as above; conditions: P. falciparum in erythrocytes, SYBR Green DNA, 72 h; series mostly up to 28.7 µM
Outline: as §1

[3] = qHTS for identification of novel therapeutic agents for treatment of microphthalmiaassociated transcription factor (MiT) renal cell carcinoma (RCC) (AID 1963991); conditions: CellTiter-Glo, 48 h, stronger effect = lower value
Outline: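 Three TFE3-fusion RCC lines (UOK109, UOK124, UOK145), 500 cells/well in complete medium, were treated with MIPE 4.0 compounds for 48 hours at 37 C. Viability was by CellTiter-Glo luminescence, normalized to DMSO (100%) and empty wells (0%); curves fitted over 11 concentrations.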

CP192 = assay: qHTS profiling for inhibitors of Plasmodium falciparum proliferation (AID 504749); also: nearly all actives have a fitted effect of over 60% in size; also: potency is read from the fitted curve at half-maximal effect;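 as to activity, negative = inhibition: 0% = DMSO vehicle and full inhibition = artemisinin control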; conditions: P. falciparum in erythrocytes, SYBR Green DNA, 72 h; series mostly up to 28.7 µM
Outline: as §1

[4] = measured here: PEO1 parental Z-AUC
[5] = at 12.8 µM (top of the series), parasite line A
[6] = at 12.8 µM (top of the series), parasite line B
[7] = TFE3-RCC UOK109 viability, measured here: UOK109 Z-AUC
[8] = TFE3-RCC viability, measured here: UOK124 Z-AUC
[9] = TFE3-RCC viability, measured here: UOK145 Z-AUC
[10] = at 28.7 µM (top of the series), parasite line A
[11] = at 28.7 µM (top of the series), parasite line B

COC(=O)Nc1nc2ccc(Sc3ccccc3)cc2[nH]1
-0.935: Z-AUC [1, 4]
-0.94: Z-AUC ([1]; measured here: PEO4 Z-AUC)
inactive: Z-AUC [1] -0.927 | activity, negative = inhibition [2, 5] 5.04% | activity, negative = inhibition [2, 6] -0.246% | Potency (3D7) | Potency (7G8) | Potency (AA1029) | Potency (AS120) | Potency (ATS189) | Potency (ATS95) | Potency (C2A) | Potency (CP185) | Potency (CP191) | Potency (CP194) | Potency (CP201) | Potency (CP203) | Potency (CP211) | Potency (CP215) | Potency (CP217) | Potency (CP237)

COc1cc([C@@H]2c3cc4c(cc3[C@H](O)[C@H]3COC(=O)[C@H]23)OCO4)cc(OC)c1OC
active: Potency [1] 0.0174 µM | Potency ([2]; parasite line A) 8.91 µM | Potency ([2]; parasite line B) 8.91 µM | Potency (3D7) 2.24 µM | Potency (7G8) 0.316 µM | Potency (AA1029) 11.2 µM | Potency (AS120) 5.01 µM | Potency (ATS189) 3.55 µM | Potency (ATS95) 8.91 µM | Potency (CP191) 3.55 µM | Potency (CP203) 12 µM | Potency (CP215) 13.5 µM | Potency (CP237) 3.16 µM
-1.81: Z-AUC [1, 4]
-1.94: Z-AUC ([1]; measured here: PEO4 Z-AUC)

N[C@@H](Cc1ccc(O)c(O)c1)C(=O)O
0.453: z-score [3, 8]
0.912: z-score [3, 7]
0.735: Z-AUC ([1]; measured here: PEO4 Z-AUC)
inactive: Z-AUC [1] -0.0147 | Potency (CP192) | Potency (CP194) | Potency (CP201) | Potency (CP203) | Potency (CP211) | Potency (CP215)
0.282: z-score [3, 9]
0.128: Z-AUC [1, 4]

CNNCc1ccc(C(=O)NC(C)C)cc1
1.05: Z-AUC ([1]; measured here: PEO4 Z-AUC)
0.747: Z-AUC [1, 4]
inactive: Z-AUC [1] 1.13 | activity, negative = inhibition [2, 10] 0.0651% | activity, negative = inhibition [2, 11] -2.63% | Potency (3D7) | Potency (AA1029) | Potency (AS120) | Potency (ATS189) | Potency (ATS95) | Potency (C2A) | Potency (CP185) | Potency (CP192) | Potency (CP194) | Potency (CP203) | Potency (CP211) | Potency (CP215) | Potency (CP217) | Potency (CP237)

OC(Cn1cncn1)(Cn1cncn1)c1ccc(F)cc1F
0.906: z-score [3, 8]
1.12: Z-AUC ([1]; measured here: PEO4 Z-AUC)
-0.107: z-score [3, 9]
0.751: z-score [3, 7]
0.99: Z-AUC [1, 4]
inactive: Z-AUC [1] -0.0807 | activity, negative = inhibition [2, 10] 5.43% | Potency (3D7) | Potency (7G8) | Potency (AA1029) | Potency (AS120) | Potency (ATS189) | Potency (ATS95) | Potency (C2A) | Potency (CP185) | Potency (CP191) | Potency (CP192) | Potency (CP194) | Potency (CP201) | Potency (CP203) | Potency (CP211) | Potency (CP215) | Potency (CP217) | Potency (CP237)

C1CCC(C(CC2CCCCN2)C2CCCCC2)CC1 (stereo not given)
inactive: Z-AUC [1] -0.764
-0.095: Z-AUC [1, 4]
-0.0366: Z-AUC ([1]; measured here: PEO4 Z-AUC)
active: Potency ([2]; parasite line B) 8.91 µM | Potency (3D7) 7.94 µM | Potency (7G8) 1.26 µM | Potency (AA1029) 11.2 µM | Potency (AS120) 7.94 µM | Potency (ATS189) 11.2 µM | Potency (ATS95) 11.2 µM | Potency (C2A) 11.2 µM | Potency (CP185) 10 µM | Potency (CP191) 11.2 µM | Potency (CP194) 15.1 µM | Potency (CP217) 10 µM | Potency (CP237) 7.94 µM

Cc1cccc(N(C)C(=S)Oc2ccc3ccccc3c2)c1
inactive: Z-AUC [1] 0.688 | activity, negative = inhibition [2, 5] -2.31% | activity, negative = inhibition [2, 6] 0.272% | Potency (3D7) | Potency (7G8) | Potency (AA1029) | Potency (AS120) | Potency (ATS189) | Potency (ATS95) | Potency (C2A) | Potency (CP185) | Potency (CP191) | Potency (CP192) | Potency (CP194) | Potency (CP201) | Potency (CP203) | Potency (CP211) | Potency (CP215) | Potency (CP217) | Potency (CP237)
0.795: Z-AUC ([1]; measured here: PEO4 Z-AUC)
0.339: Z-AUC [1, 4]

CC(=O)Oc1ccccc1C(=O)Nc1ncc([N+](=O)[O-])s1
active: Potency (7G8) 10 µM | Potency (CP237) 12.6 µM
inactive: Z-AUC [1] 0.99 | activity, negative = inhibition [2, 10] 1.42% | activity, negative = inhibition [2, 11] 8% | Potency (AA1029) | Potency (AS120) | Potency (ATS189) | Potency (ATS95) | Potency (C2A) | Potency (CP185) | Potency (CP191) | Potency (CP192) | Potency (CP194) | Potency (CP201) | Potency (CP203) | Potency (CP211) | Potency (CP215) | Potency (CP217)
0.864: Z-AUC [1, 4]
0.834: Z-AUC ([1]; measured here: PEO4 Z-AUC)

COc1cc2c(Nc3ccc(Br)cc3F)ncnc2cc1OCC1CCN(C)CC1
inactive: Z-AUC [1] 0.231 | Potency (CP211)
-0.0991: Z-AUC ([1]; measured here: PEO4 Z-AUC)
active: Potency ([2]; parasite line A) 1.78 µM | Potency ([2]; parasite line B) 1 µM | Potency (3D7) 2.51 µM | Potency (7G8) 3.16 µM | Potency (AA1029) 2.82 µM | Potency (AS120) 3.16 µM | Potency (ATS189) 5.01 µM | Potency (ATS95) 3.55 µM | Potency (C2A) 3.16 µM | Potency (CP185) 3.55 µM | Potency (CP191) 3.16 µM | Potency (CP217) 0.447 µM | Potency (CP237) 3.98 µM
0.081: Z-AUC [1, 4]

CCn1cc(C(=O)O)c(=O)c2cc(F)c(N3CCN(C)CC3)cc21
0.753: z-score [3, 9]
0.298: z-score [3, 8]
1.07: Z-AUC ([1]; measured here: PEO4 Z-AUC)
0.77: z-score [3, 7]
inactive: Z-AUC [1] 1.22 | activity, negative = inhibition [2, 11] -21.5% | Potency (3D7) | Potency (CP192) | Potency (CP194) | Potency (CP201)
0.931: Z-AUC [1, 4]

COc1ccc2cc3[n+](cc2c1OC)CCc1cc2c(cc1-3)OCO2
inactive: Z-AUC [1] 0.64
active: Potency ([2]; parasite line A) 0.447 µM | Potency ([2]; parasite line B) 1.26 µM | Potency (3D7) 2 µM | Potency (7G8) 0.282 µM | Potency (AA1029) 0.708 µM | Potency (AS120) 1.26 µM | Potency (ATS189) 1.41 µM | Potency (ATS95) 1.12 µM | Potency (C2A) 1 µM | Potency (CP185) 0.708 µM | Potency (CP191) 0.891 µM | Potency (CP192) 0.849 µM | Potency (CP194) 2.13 µM | Potency (CP201) 1.69 µM | Potency (CP203) 1.07 µM | Potency (CP211) 0.757 µM | Potency (CP215) 0.953 µM | Potency (CP217) 1.41 µM | Potency (CP237) 1.26 µM
0.437: Z-AUC ([1]; measured here: PEO4 Z-AUC)
-0.712: Z-AUC [1, 4]

COc1ccc(-c2ccc3cc(C(=O)O)ccc3c2)cc1C12CC3CC(CC(C3)C1)C2
-0.0792: Z-AUC [1, 4]
-0.489: Z-AUC ([1]; measured here: PEO4 Z-AUC)
inactive: Z-AUC [1] 0.117 | activity, negative = inhibition [2, 10] 6.34% | activity, negative = inhibition [2, 11] 6.13% | Potency (3D7) | Potency (AA1029) | Potency (AS120) | Potency (ATS189) | Potency (C2A) | Potency (CP185) | Potency (CP191) | Potency (CP192) | Potency (CP194) | Potency (CP201) | Potency (CP203) | Potency (CP211) | Potency (CP215) | Potency (CP217) | Potency (CP237)

From PubChem BioAssay (NCATS)
